{"source": "PubChem BioAssay (NCI)", "note": "About 83,000 compounds went through this panel and 20% of them were active in at least one assay; those are over-represented in the sample as a whole.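 Negative percent growth values reflect cell death: -40 means 40% of the cells present at the start died, and -100 means all died.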 A number with no mark means an inactive call. Active and inactive are the calls of the source. The calls were made as follows: active = growth percent below 10; inactive = the rest."}
{"tested_on": "NCI-H23 lung", "assay": "NCI-60 one-dose screen, 48 h (100 = growth as untreated, 0 = no growth, -100 = all killed)", "details": "10 µM unless noted", "units": {"growth": "%"}}
{"smiles": "CCCCNC1=C(OCC)C(=O)c2ccccc2C1=O", "growth": 83.5}
{"smiles": "C#CC#CC#CC#CC#CC#CC#CC#CC[C@H]1OC[C@H](COC(=O)O[C@@H](C(=O)O[C@H]2C[C@@]3(O)[C@@H](OC(=O)c4ccccc4)[C@@H]4[C@]5(OC(C)=O)CO[C@@H]5C[C@H](O)[C@@]4(C)C(=O)[C@H](OC(C)=O)C(=C2C)C3(C)C)[C@@H](NC(=O)c2ccccc2)c2ccccc2)O1", "growth": 45.8}
{"smiles": "CCn1c2ccc(O)cc2c2c(C)c3c[n+](C(C)C)ccc3c(C)c21", "growth": 36.3}
{"smiles": "C=CCOC(=O)C1=C(C)NC(=O)NC1c1c(Cl)n(C)c2ccccc12", "note": "(centres undefined)", "growth": 88.3}
{"tested_on": "NCI-H226 lung", "assay": "NCI-60 one-dose screen, 48 h (100 = growth as untreated, 0 = no growth, -100 = all killed)", "details": "10 µM unless noted"}
{"smiles": "O=C(O)C1CN(c2cccc(Cl)c2)N(c2cccc(Cl)c2)C1=O", "note": "(centres undefined)", "growth": "92.8%"}
{"smiles": "COc1ccc2c(c1)c(-c1ccc(-c3cn(C)c4ccc(OC)cc34)[nH]1)cn2C", "growth": "58.8%"}
{"smiles": "CCN1CCN(CC(=O)Nc2nc3ccc(NCc4ccc(Br)cc4)cc3s2)CC1", "growth": "64.6%"}
{"smiles": "CC(C)c1ccc(-n2c(=S)[nH]c3sc4c(c3c2=O)CCC(=O)C4)cc1", "growth": "84.9%"}
{"smiles": "Cc1nc2sc(C(=O)Nc3cccc(Cl)c3)c(N)c2cc1C(O)c1ccccc1", "note": "(centres undefined)", "growth": "54.1%"}
{"smiles": "Cc1cscc(C)c1=S", "growth": "103%"}
{"smiles": "COc1ccc(C2=NN(C(=O)c3cc(OC)c(OC)c(OC)c3)C(c3ccc(N(C)C)cc3)C2)cc1", "note": "(centres undefined)", "growth": "20.6%"}
{"smiles": "CN(C)c1ccc(/C=C2/C=C(c3ccccc3)OC2=O)cc1", "growth": "105%"}
{"smiles": "CN1CCN(c2ccc3c(c2)nc(NNC(=O)c2cnccn2)c2cccn23)CC1", "growth": "38%"}
{"smiles": "CN(CCC#N)c1ccc(/C=C2\\NC(=O)NC2=O)cc1", "growth": "96.7%"}
{"smiles": "COc1ccc(C(c2cc(OC)c(OC)c(OC)c2)N2CCCC2)cc1", "note": "(centres undefined)", "growth": "87.6%"}
{"smiles": "O=C(/C=C/c1ccc(Br)cc1)c1ccc(-n2cc(CN3CCN(c4cc5c(cc4F)c(=O)c(C(=O)O)cn5C4CC4)CC3)nn2)cc1", "growth": "84.5%"}
{"smiles": "CCOC(=O)n1cc(-c2nonc2-c2cn(C)c3ccccc23)c2ccccc21", "growth": "75.4%"}
{"smiles": "CCOC(=O)c1n[nH]n2c1nc(=O)c1cnn(C)c12", "growth": "98.1%"}
{"smiles": "C#CC#CC#CC#CC#CC#CC#CC#CCC1OCC(COC(=O)O[C@@H](C(=O)O[C@H]2C[C@@]3(O)[C@@H](OC(=O)c4ccccc4)[C@@H]4[C@]5(OC(C)=O)CO[C@@H]5C[C@H](O)[C@@]4(C)C(=O)[C@H](OC(C)=O)C(=C2C)C3(C)C)[C@@H](NC(=O)c2ccccc2)c2ccccc2)O1", "note": "(some centres undefined)", "growth": "37.6%"}
{"smiles": "CCn1cc(C(=O)N/N=C/c2ccc(Br)cc2)c(=O)c2cc(F)c(N3CCNC(C)C3)c(F)c21", "note": "(centres undefined)", "growth": "97.3%"}
{"smiles": "CCSC1=CC(=O)c2ccccc2C1=O", "growth": "88.4%"}
{"smiles": "N#Cc1c(NC(=O)c2cccs2)[n+]([O-])c2ccc(Cl)cc2[n+]1[O-]", "growth": "92.1%"}
{"smiles": "O=C(c1ccc(Cl)cc1Cl)N1c2ccccc2Sc2ccccc21", "growth": "68%"}
{"smiles": "CN(C)c1ccc(/C=C/C(=O)c2ccc(Nc3nc(Nc4ccc(F)cc4)nc(Nc4ccc(Cl)cc4)n3)cc2)cc1", "growth": "89.3%"}
{"smiles": "CCN1C(=O)N(CC)C2C1NN=c1s/c(=C3\\C(=O)N(CCc4ccccc4)c4ccccc43)c(=O)n12", "note": "(centres undefined)", "growth": "24.8%"}
{"smiles": "Cn1c(/C=C/[N+](=O)[O-])cc2ccccc21", "growth": "4.78% (active)"}
{"smiles": "CCN(CCO)CC(C)Nc1ccc([N+](=O)[O-])c2sc3ccccc3c(=O)c12", "note": "(centres undefined)", "growth": "14.4%"}
{"smiles": "CCOC(=O)C1CCN(c2ccc(N3C[C@@H](CNCc4ccc(C(=N)N)cc4)OC3=O)cc2)CC1", "growth": "97.2%"}
{"smiles": "CC1=NN(c2ccc(Cl)cc2)CC1(C)N=O", "note": "(centres undefined)", "growth": "76.9%"}
{"smiles": "CCN1C(=O)N(CC)C2C1NN=c1s/c(=C\\c3ccccc3Br)c(=O)n12", "note": "(centres undefined)", "growth": "56.7%"}
{"smiles": "Cc1cc(N2CCN(C)CC2)nc(NCc2cc(Nc3ccnc4cc(Cl)ccc34)ccc2F)n1", "growth": "40.1%"}
{"smiles": "c1ccc2cc(Cn3c[n+](Cc4ccc5ccccc5c4)c4ccccc43)ccc2c1", "growth": "19.6%"}
{"smiles": "Cc1ccc2[nH]c(-c3ccc(S(C)(=O)=O)cc3)c(/C=N/N=C(N)N)c2c1", "growth": "76.6%"}
{"smiles": "COc1ccc(-c2cc(C(=O)N3N=C(c4ccc(N)cc4)CC3c3ccccc3)c3ccccc3n2)cc1", "note": "(centres undefined)", "growth": "77.3%"}
